Laboratory results as given in PubChem BioAssay (NCATS).
Records with an inconclusive call do not appear. A call without a number means that no potency is given here. The source made the active and inactive calls. Calls come from the whole dose curve; as a rule, active = well fitted curve in the direction sought with a large enough effect; inconclusive = small, poorly fitted or top-dose-only effect, or another doubt; inactive = no such curve, though single readings can be large; an effect the other way counts as inactive or inconclusive.

Key:
[1] = qHTS of pediatric cancer cell lines to identify multiple opportunities for drug repurposing: Primary screen for U-2 OS cells (AID 1347096); note: nearly all actives have a fitted effect of over 50% in size; note: potency is the fitted concentration of half-maximal effect
Outline: (§1)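 Viability after 48 h compound treatment at 37C, 500-1,000 cells/well, read as ATP luminescence with CellTiter-Glo. Primary screens used 11-point (MIPE, 0.78 nM-46 µM) or 8-point (NPC, 0.59 nM-46 µM) final concentrations; follow-up screens used 11-point dilutions.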

[2] = qHTS of pediatric cancer cell lines to identify multiple opportunities for drug repurposing: Primary screen for Saos-2 cells (AID 1347097); note: nearly all actives have a fitted effect of over 40% in size; note: potency is the fitted concentration of half-maximal effect
Outline: (§2)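 Cells plated at 500-1,000/well in growth medium, compounds added after 5 h. MIPE tested at 11 points (from 0.78 nM), NPC at 8 points (from 0.59 nM). CellTiter-Glo luminescence after 48 h; concentration-response curves from primary screen.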

[3] = qHTS of pediatric cancer cell lines to identify multiple opportunities for drug repurposing: Primary screen for SK-N-SH cells (AID 1347098); note: nearly all actives have a fitted effect of over 65% in size; note: potency is the fitted concentration of half-maximal effect
Outline: (§3)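 Cells (500-1,000/well) rested 5 h, then received compounds for 48 h; metabolically active cells were measured by CellTiter-Glo luminescence. Final concentrations spanned up to 46 µM (MIPE, 11-point) or 0.59 nM-46 µM (NPC, 8-point) in primary screens, 11-point in follow-ups.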

[4] = qHTS of pediatric cancer cell lines to identify multiple opportunities for drug repurposing: Primary screen for LAN-5 cells (AID 1347100); note: potency is the fitted concentration of half-maximal effect
Outline: as §1

[5] = qHTS of pediatric cancer cell lines to identify multiple opportunities for drug repurposing: Primary screen for BT-12 cells (AID 1347101); note: nearly all actives have a fitted effect of over 25% in size; note: potency is the fitted concentration of half-maximal effect
Outline: as §3

[6] = qHTS of pediatric cancer cell lines to identify multiple opportunities for drug repurposing: Primary screen for Rh18 cells (AID 1347102); note: nearly all actives have a fitted effect of over 65% in size; note: potency is the fitted concentration of half-maximal effect
Outline: as §1

[7] = qHTS of pediatric cancer cell lines to identify multiple opportunities for drug repurposing: Primary screen for OHS-50 cells (AID 1347103); note: nearly all actives have a fitted effect of over 40% in size; note: potency is the fitted concentration of half-maximal effect
Outline: as §3

[8] = qHTS of pediatric cancer cell lines to identify multiple opportunities for drug repurposing: Primary screen for MG 63 (6-TG R) cells (AID 1347105); note: nearly all actives have a fitted effect of over 50% in size; note: potency is the fitted concentration of half-maximal effect
Outline: as §2

[9] = qHTS of pediatric cancer cell lines to identify multiple opportunities for drug repurposing: Primary screen for control Hh wild type fibroblast cells (AID 1347106);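 note: series mostly up to about 46 µM; a drop in luminescence marks cytotoxicity and a rise apparent proliferation; nearly all actives have a fitted effect of over 55% in size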
Outline: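 Cells (500-1,000/well) in growth media were settled 5 h at 37 degrees C, then given compounds for 48 h. Viability was read as CellTiter-Glo luminescence. Primary runs used MIPE at 11 points (0.78 nM-46 µM) and NPC at 8 points (0.59 nM-46 µM); follow-ups used 11 points.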

[10] = qHTS of pediatric cancer cell lines to identify multiple opportunities for drug repurposing: Confirmatory screen for A673 cells (AID 1347110); note: potency is the fitted concentration of half-maximal effect; nearly all actives have a fitted effect of over 65% in size
Outline: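 A673 cells seeded at 500-1,000 cells/well, rested 5 h, then dosed; primary MIPE 11-point (0.78 nM to 46 µM), NPC (0.59 nM to 46 µM); confirmatory 11-point. CellTiter-Glo luminescence after 48 h.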

[11] = qHTS of pediatric cancer cell lines to identify multiple opportunities for drug repurposing: Confirmatory screen for SK-N-MC cells (AID 1347111);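 note: potency is the fitted concentration of half-maximal effect; cells exposed to compound for 48 h before the readout; nearly all actives have a fitted effect of over 70% in size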
Outline: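 SK-N-MC cells at 500-1,000 cells/well in growth media were pre-incubated 5 h, then exposed to compounds at 11-point dilutions for 48 h at 37 degrees C, 5% CO2. Viability was read as CellTiter-Glo luminescence.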

[12] = qHTS of pediatric cancer cell lines to identify multiple opportunities for drug repurposing: Confirmatory screen for BT-12 cells (AID 1347112); note: potency is the fitted concentration of half-maximal effect; nearly all actives have a fitted effect of over 55% in size
Outline: as §1

[13] = qHTS of pediatric cancer cell lines to identify multiple opportunities for drug repurposing: Confirmatory screen for DAOY cells (AID 1347114); note: potency is the fitted concentration of half-maximal effect; nearly all actives have a fitted effect of over 65% in size
Outline: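 Viability measured as metabolically active cells via CellTiter-Glo luminescence following 48 hours of compound exposure, 11-point dilutions in confirmatory testing. 500-1,000 cells/well plated 5 hours before dosing; controls were DMSO and 2.3 µM bortezomib.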

[14] = qHTS of pediatric cancer cell lines to identify multiple opportunities for drug repurposing: Confirmatory screen for NB-EBc1 cells (AID 1347115); note: nearly all actives have a fitted effect of over 45% in size; note: potency is the fitted concentration of half-maximal effect
Outline: as §1

[15] = qHTS of pediatric cancer cell lines to identify multiple opportunities for drug repurposing: Primary screen for NB1643 cells (AID 1347099); note: nearly all actives have a fitted effect of over 50% in size; note: potency is the fitted concentration of half-maximal effect
Outline: as §2

[16] = qHTS of pediatric cancer cell lines to identify multiple opportunities for drug repurposing: Primary screen for RD cells (AID 1347104); note: nearly all actives have a fitted effect of over 55% in size; note: potency is the fitted concentration of half-maximal effect
Outline: as §2

[17] = qHTS of pediatric cancer cell lines to identify multiple opportunities for drug repurposing: Primary screen for Rh30 cells (AID 1347107); note: nearly all actives have a fitted effect of over 75% in size; note: potency is the fitted concentration of half-maximal effect
Outline: as §1

[18] = qHTS of pediatric cancer cell lines to identify multiple opportunities for drug repurposing: Primary screen for Rh41 cells (AID 1347108); note: nearly all actives have a fitted effect of over 70% in size; note: potency is the fitted concentration of half-maximal effect
Outline: as §2

[19] = qHTS of pediatric cancer cell lines to identify multiple opportunities for drug repurposing: Confirmatory screen for NB1643 cells (AID 1347109); note: potency is the fitted concentration of half-maximal effect; nearly all actives have a fitted effect of over 45% in size
Outline: as §1

[20] = qHTS of pediatric cancer cell lines to identify multiple opportunities for drug repurposing: Confirmatory screen for LAN-5 cells (AID 1347113)
Outline: as §1

Row | Compound | Potency [1] | Potency [2] | Potency [3] | Potency [4] | Potency [5] | Potency [6] | Potency [7] | Potency [8] | Potency [9] | Potency [10] | Potency [11] | Potency [12] | Potency [13] | Potency [14] | Potency [15] | Potency [16] | Potency [17] | Potency [18] | Potency [19] | Potency [20]
1 | CC1(C)O[C@@H]2C[C@@H]3[C@H]4C[C@@H](F)C5=CC(=O)C=C[C@]5(C)[C@@]4(F)[C@@H](O)C[C@]3(C)[C@]2(C(=O)CO)O1 | inactive | inactive | inactive | inactive | inactive | inactive | inactive | inactive | inactive | 0.0928 µM (active) | 0.293 µM (active) | 0.0737 µM (active) | 0.737 µM (active) | 11.7 µM (active) |  |  |  |  |  | 
2 | C=CC(=O)Nc1cccc(Oc2nc(Nc3ccc(N4CCN(C)CC4)cc3OC)ncc2Cl)c1 | 23.5 µM (active) | 6.62 µM (active) |  | 1.05 µM (active) | 34.3 µM (active) | 20.9 µM (active) | 4.85 µM (active) |  |  | 20.8 µM (active) | 13.1 µM (active) |  |  | inactive | 1.18 µM (active) | 7.43 µM (active) | 23.5 µM (active) | 0.118 µM (active) | 23.3 µM (active) | 
3 | CC(=O)OCCN1C(=O)c2c(C)nc3ccc(S(=O)(=O)N4CCOCC4)cc3c2C1=O | inactive | inactive | inactive |  | 10.9 µM (active) | inactive | 24.3 µM (active) | inactive | inactive |  |  |  |  |  |  |  | inactive | inactive |  | 
4 | CN1CC[C@@H](c2c(O)cc(O)c3c(=O)cc(-c4ccccc4Cl)oc23)[C@@H](O)C1 | 0.296 µM (active) | 0.148 µM (active) | 0.0764 µM (active) |  | 0.122 µM (active) |  | 0.122 µM (active) | 0.148 µM (active) |  | 0.522 µM (active) | 0.414 µM (active) | 0.737 µM (active) | 0.465 µM (active) | inactive |  |  | inactive | 0.296 µM (active) | 0.261 µM (active) | 0.465 µM (active)
5 | Cc1cc(Nc2cc(CN3CCOCC3)c3nc(C)c(Cc4ccc(Cl)cc4F)n3n2)n[nH]1 | inactive | 5.9 µM (active) | 6.81 µM (active) | 0.469 µM (active) |  | 13.2 µM (active) |  | 14.8 µM (active) |  |  |  |  |  |  |  | 20.9 µM (active) | 14.8 µM (active) | 14.8 µM (active) |  | 
6 | Cc1cn2cc(C(=O)N(C)CCO)cc(N[C@@H]3CCOc4cccc(C)c43)c2n1 | inactive | inactive |  | inactive | inactive | inactive | inactive | inactive |  |  |  |  |  |  | inactive | inactive | inactive | inactive |  | 
7 | COC(=O)C[C@](O)(CCCC(C)(C)O)C(=O)O[C@@H]1C(OC)=C[C@]23CCCN2CCc2cc4c(cc2[C@H]13)OCO4 | inactive | 18.7 µM (active) | inactive | inactive | inactive | inactive | inactive | inactive | inactive |  |  |  |  |  |  | inactive |  |  |  | 
8 | CC(O)C1C(=O)N2C(C(=O)O)=C(SC3CNC(C(=O)N(C)C)C3)C(C)C12 (stereo not drawn) | inactive | inactive | inactive | inactive | inactive | inactive |  | inactive |  |  |  |  |  |  |  | inactive | inactive | inactive |  | 
